Source: PubChem (several laboratories)
VLA-4 inh – inhibition in a human VLA-4 binding assay | P13612 | VLA-4 expressing cells, ligand binding flow cytometry | inhibition, % (about 7 µM as worked out from the volumes in the protocol) | hit rate 0.2% among 330,000; in the data active means inhibition above about 50%
PKA-R2B activ – activators of human PKA-R2B complex. P22694+P31323. PKA-R2B holoenzyme dissociation, Cy5-IP20 fluorescence polarization; R2B truncated from residue 108, S112A mutant; 0% DMSO only, 100% 113 µM cGMP. activation, % at 11.4 µM. hit rate 0.079% among 340,000. AID 504700;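 active means activation above a cutoff set at the mean over all compounds plus 3 SD, cut at about 18% in these data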;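 further: higher means more holoenzyme dissociation and a rise in polarization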
Target sequence (P31323 whole entry, looked up, other chains not shown, the tested form may be a part): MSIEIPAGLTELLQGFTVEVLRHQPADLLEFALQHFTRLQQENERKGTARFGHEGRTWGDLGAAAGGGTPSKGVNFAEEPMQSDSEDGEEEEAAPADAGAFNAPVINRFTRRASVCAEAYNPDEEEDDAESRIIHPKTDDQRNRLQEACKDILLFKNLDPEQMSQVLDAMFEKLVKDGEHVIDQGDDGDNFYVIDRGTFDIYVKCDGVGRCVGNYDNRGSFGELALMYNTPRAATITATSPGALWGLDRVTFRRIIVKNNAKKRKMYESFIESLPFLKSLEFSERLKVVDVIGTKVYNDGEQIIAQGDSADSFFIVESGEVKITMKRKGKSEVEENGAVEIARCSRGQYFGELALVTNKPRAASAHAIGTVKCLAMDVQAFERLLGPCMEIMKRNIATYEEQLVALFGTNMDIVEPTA
ATG4B inh – inhibitors of human ATG4B cysteine protease; Q9Y4P1; ATG4B cleavage of LC3-PLA2, NBD-HPC fluorescence, 1 h; inhibition, % at 8.33 µM; hit rate 0.51% among 340,000; in the data active means inhibition above about 40%
CendR NRP1 mod – alters CendR peptide binding to human NRP-1; O14786; FAM-RPARPAR peptide binding to NRP-1, fluorescence polarization; inhibition, % at 25 µM; hit rate 0.85% among 360,000; AID 602438;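 active means inhibition or corrected inhibition above about 18%, plus a signal ratio from 0.5 to 1.5, limit read from the data, passing the limit was not always enough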
PKA-R1A activ – PKA-R1A complex activation. hit rate 0.083% among 340,000. PKA-R1A dissociation, Cy5-IP20 fluorescence polarization; scaled: DMSO 0%, 113 µM cGMP 100%. AID 504707. activation, % at 11.4 µM;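 active means percent activation above the mean of all tested compounds plus 3 SD, cut at about 19% in these data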;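 further: higher means more PKAc released from R1A so a rise in polarization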
* = called active by the depositor; nt = not tested or not shown. Only some compounds are listed: those with a hit (about 1.6% of all), similar ones and a draw of the others.

SMILES	VLA-4 inh	PKA-R2B activ	ATG4B inh	CendR NRP1 mod	PKA-R1A activ
CCCCN(CC)C(=O)CSc1nc2c(sc(=S)n2-c2ccc(OCC)cc2)c(=O)[nH]1	nt	1	1	6	7
CCCCCc1c(C)nc(Nc2ccccc2)[nH]c1=O	19	7	6	38*	-10
OCCC1CN(Cc2cccn2-c2ccccn2)CCN1Cc1ccccc1 (stereo not drawn)	11	-9	-4	-8	-12
CS(=O)(=O)Nc1ccc(C(=O)Nc2ccccc2-c2ccccc2)cc1	0	0	-3	27*	-11
COc1ccc(C(=O)COC(=O)C(CCSC)NS(=O)(=O)c2ccc(Cl)cc2)cc1 (stereo not drawn)	19	-2	0	26*	-10
O=C(Cn1c(NCCCCl)nc2ccccc21)c1ccccc1	12	3	-11	31*	5
Cc1ccc(CNC(=O)CCC(=O)Nc2nnc(C(C)C)s2)cc1	-18	6	-1	11	-4
O=c1nc2c(O)cccn2c2c1c(=O)[nH]c1ccccc12	nt	-2	3	48*	-3
O=C(NCC(=O)N1CCN(Cc2c(F)cccc2Cl)CC1)c1cccs1	nt	-4	nt	-1	-13
COc1ccc(Cl)cc1Cn1c(C)c(C(=O)NCc2cccc(C(F)(F)F)c2)sc1=O	nt	nt	nt	27*	nt
CC(CO)NS(=O)(=O)c1cc(Cl)ccc1F (stereo not drawn)	nt	1	nt	12	-9
COc1cccc2cc(C(C)N(CCCN3CCOCC3)C(=S)Nc3c(C)cccc3C)oc12 (stereo not drawn)	-5	-11	-8	-6	-19
CCC(C)(NC=O)C(=O)Nc1c(C)cccc1C (stereo not drawn)	7	-1	-2	26*	-7
CC1=C(C(=O)N2CCCCCC2)CC(CC(=O)NCCN2CCOCC2)C(=O)N1Cc1ccccc1 (stereo not drawn)	nt	nt	nt	29*	nt
COc1ccc(OCCN2CCOCC2)cc1	8	-10	-5	5	-1
O=C(Nc1nc2ccccc2[nH]1)c1ccc(Cl)c(S(=O)(=O)N2CCCC2)c1	7	1	-19	34*	5
CS(=O)(=O)c1ccccc1C(=O)Nc1ccc(S(=O)(=O)N2CCCC2)cc1	10	-3	0	7	4
Cc1oc2ccc(O)cc2c1C(=O)OC(C)C	13	-7	-25	11	-6
O=C1C=C(c2ccc(F)c(Cl)c2)C[C@@H](c2ccc(F)cc2)C1	0	-8	-4	24*	13
O=[N+]([O-])c1ccc(Cc2ccncc2)cc1	-6	0	6	26*	10
COC(=O)c1ccc(Cn2nnc3c(=O)[nH]c(C4CCCN(S(=O)(=O)c5cccc(Cl)c5)C4)nc32)cc1 (stereo not drawn)	0	-6	1	27*	-4
COC(=O)c1ccc(COc2cccn3c(N(C)C(=O)CCC4CCCC4)c(C)nc23)cc1	nt	nt	nt	19	nt
CCCCn1c(NS(=O)(=O)c2ccccc2)c(S(=O)(=O)c2ccc(C)cc2)c2nc3ccccc3nc21	9	-3	75*	14	-7
CC(C)(C)NC(=O)C(C1CC1)n1c(=O)c(-c2ccco2)nc2ccccc21 (stereo not drawn)	nt	nt	nt	1	nt
CCO[C@@H]1OC(C(=O)NC2CC2)=C[C@H](C(C)(C)C)[C@H]1CCCO	-4	-5	-18	23*	-6
SMILES	VLA-4 inh	PKA-R2B activ	ATG4B inh	CendR NRP1 mod	PKA-R1A activ
CCN(CC)C(=O)Cn1cc(S(=O)(=O)CC(=O)NCc2ccc(C)cc2)c2ccccc21	-6	6	-1	22*	5
COC(=O)C1(C(=O)OC)c2cc3c(cc2CN(S(=O)(=O)c2ccc(C)cc2)C1CC(C)=O)OCO3 (stereo not drawn)	nt	nt	nt	0	nt
O=C1C=C(c2ccc(Oc3ccccc3)cc2)C[C@@H](c2ccc(Cl)cc2)C1	11	-2	0	32*	-5
COc1ccc(CCNC2=CC(=O)CCC2)cc1OC	nt	nt	nt	-23	nt
Cc1nc(N2CCN(C(=O)c3ccco3)CC2)nc2c1C(=O)CC(C)C2 (stereo not drawn)	10	-1	-8	4	-5
CNC(=S)NNC(=O)c1ccccc1Cl	21	nt	1	25*	nt
